Measured values from PubChem BioAssay (NCI).
The panel holds about 79,000 compounds, 15% with a hit somewhere; the sample as a whole holds those more often. Values without a mark were called inactive. Active and inactive are the calls of the source. Rule as the data show it: active = growth inhibition above about 70%; inactive = the rest.

Experiments:
[1] = NCI Yeast Anticancer Drug Screen. Data for the mec2-1 strain (AID 157); details: S. cerevisiae mec2-1 strain, hits give high values
In short: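 Each compound was tested on mec2-1 yeast, a strain altered in DNA damage repair or cell cycle control. Growth inhibition is reported relative to vehicle.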

[2] = NCI Yeast Anticancer Drug Screen. Data for the rad14 strain (AID 159);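 also: 0% = growth of vehicle-treated control cultures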; details: S. cerevisiae rad14 strain growth inhibition, hits give high values
In short: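 Readout: yeast growth inhibition, referenced to vehicle-only cultures. Strain bears a defined alteration in DNA damage repair.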

[3] = NCI Yeast Anticancer Drug Screen. Data for the sgs1 mgt1 strain (AID 161);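 also: 0% = growth of cultures given vehicle only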; details: S. cerevisiae sgs1 mgt1 strain, hits give high values
In short: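 Test agents were incubated with a DNA-repair-mutant yeast strain. Growth was then read and compared against vehicle-treated controls.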

[4] = NCI Yeast Anticancer Drug Screen. Data for the CLN2oe strain (AID 163);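 also: 0% = growth of vehicle-only control cultures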; details: S. cerevisiae CLN2oe strain, hits give high values
In short: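 First, the altered yeast strain was treated with each compound; second, its growth was measured; finally, inhibition was derived by comparison with vehicle controls.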

[5] = NCI Yeast Anticancer Drug Screen. Data for the cln2 rad14 strain (AID 165);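 also: 0% = growth equal to vehicle treated cultures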; details: S. cerevisiae cln2 rad14 strain, hits give high values
In short: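 Test compounds were added to cln2 rad14 yeast cultures; inhibition of growth was then determined by comparison with vehicle treatment.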

[6] = NCI Yeast Anticancer Drug Screen. Data for the bub3 strain (AID 167); details: S. cerevisiae bub3 mutant strain, hits give high values
In short: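 Part of a panel of yeast mutants defective in DNA damage repair or cell cycle regulation. Each strain is grown with compound, and inhibition is calculated relative to solvent-treated cultures.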

[7] = NCI Yeast Anticancer Drug Screen. Data for the wt2 strain (AID 169);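 also: 0% = growth of vehicle-treated yeast cultures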; details: S. cerevisiae wt2 strain growth inhibition, hits give high values
In short: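 The panel's yeast strains carry defined changes in DNA repair or cell cycle genes. Each strain is grown with compound, and growth loss is scored relative to vehicle.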

[8] = NCI Yeast Anticancer Drug Screen. Data for the mlh1 strain (AID 171);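 also: 0% = growth of vehicle-treated control cultures of the same strain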; details: S. cerevisiae mlh1 strain growth inhibition, hits give high values
In short: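 Inhibition values reflect reduced yeast growth in the presence of compound, referenced to vehicle controls, using a strain chosen for its alteration in DNA repair or cell cycle control.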

[9] = NCI Yeast Anticancer Drug Screen. Data for the sgs1 strain (AID 173);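 also: 0% = growth of vehicle-only control cultures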; details: S. cerevisiae sgs1 mutant, hits give high values
In short: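 Vehicle-treated cultures served as reference for growth inhibition of a yeast strain altered in DNA damage repair or cell cycle control after compound exposure.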

[10] = NCI Yeast Anticancer Drug Screen. Data for the mlh1 rad18 strain (AID 175); details: S. cerevisiae mlh1 rad18 strain growth inhibition, hits give high values
In short: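 Inhibition values reflect reduced growth of mutant yeast versus vehicle-treated controls following compound exposure; the mutations affect DNA damage repair.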

[11] = NCI Yeast Anticancer Drug Screen. Data for the rad18 strain (AID 177); details: S. cerevisiae rad18 mutant growth inhibition, hits give high values
In short: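 Steps: expose repair-mutant yeast to compound; measure growth; express as inhibition relative to vehicle control.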

[12] = NCI Yeast Anticancer Drug Screen. Data for the rad52 strain (AID 147);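 also: 0% = growth of vehicle-treated control cultures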; details: S. cerevisiae rad52 mutant growth inhibition, hits give high values
In short: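 Inhibition of yeast growth, referenced to vehicle controls, was the measured output for a strain with defective DNA damage repair.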

[13] = NCI Yeast Anticancer Drug Screen. Data for the wt1 strain (AID 149);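 also: 0% = growth of vehicle-treated wt1 cultures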; details: S. cerevisiae wt1 strain (SPY 50644) growth inhibition, hits give high values
In short: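 The wt1 strain was treated with compounds, and growth was compared with vehicle-treated cultures to give inhibition.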

[14] = NCI Yeast Anticancer Drug Screen. Data for the rad50EPP+ strain (AID 151);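 also: 0% = growth of vehicle-treated control cultures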; details: S. cerevisiae rad50 mutant strain, hits give high values
In short: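 Genetically defined yeast (rad50EPP+, DNA damage repair alteration) is grown with compound, and inhibition of growth is expressed relative to vehicle-treated controls.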

[15] = NCI Yeast Anticancer Drug Screen. Data for the rad50 strain (AID 155);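 also: 0% = growth of vehicle-only cultures of the same strain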; details: S. cerevisiae rad50 strain growth inhibition, hits give high values
In short: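 Cells are treated with compound, grown, and their growth is then scored against vehicle-only cultures of the same repair-deficient yeast strain.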

[16] = at 5.0 µM (retest, dose inferred, filed as 0.5)
[17] = at 50.0 µM (retest, dose inferred, filed as 5.0)

Which growth inhibition ([1]; at 100.0 µM) does the source give for `O=C(Nc1cccc(C(F)(F)F)c1)Oc1ccc(Cl)cc1C(=O)c1ccccc1` here?
The growth inhibition was 97% (active).

What about the growth inhibition ([2]; at 1.2 µM) of the same molecule?
Its growth inhibition is -3%.

What about the growth inhibition ([2]; at 3.7 µM) of the same molecule?
Its growth inhibition is -2%.

What about the growth inhibition ([2]; at 11.0 µM) of the same molecule?
Its growth inhibition is 51%.

And the growth inhibition ([2]; at 33.0 µM)?
The growth inhibition was 64%.

What about the growth inhibition ([2]; at 100.0 µM) of the same molecule?
The growth inhibition was 97% (active).

What about the growth inhibition [3, 16] of the same molecule?
Its growth inhibition is -34%.

And the growth inhibition [3, 17]?
The growth inhibition was 98% (active).

And the growth inhibition ([3]; at 50.0 µM)?
The growth inhibition was 92.9% (active).

And the growth inhibition ([4]; at 1.2 µM)?
Its growth inhibition is 24%.

What about the growth inhibition ([4]; at 3.7 µM) of the same molecule?
Its growth inhibition is 15%.

And the growth inhibition ([4]; at 11.0 µM)?
The growth inhibition was 74% (active).

What about the growth inhibition ([4]; at 33.0 µM) of the same molecule?
Its growth inhibition is 85% (active).

What about the growth inhibition ([4]; at 100.0 µM) of the same molecule?
The growth inhibition was 97% (active).

What about the growth inhibition [5, 16] of the same molecule?
The growth inhibition was 31%.

And the growth inhibition [5, 17]?
Its growth inhibition is 98% (active).

What about the growth inhibition ([5]; at 50.0 µM) of the same molecule?
Its growth inhibition is 93% (active).

And the growth inhibition ([6]; at 1.2 µM)?
Its growth inhibition is 10%.

What about the growth inhibition ([6]; at 3.7 µM) of the same molecule?
Its growth inhibition is 24%.

And the growth inhibition [6, 16]?
The growth inhibition was 15%.

What about the growth inhibition ([6]; at 11.0 µM) of the same molecule?
The growth inhibition was 83% (active).

What about the growth inhibition ([6]; at 33.0 µM) of the same molecule?
Its growth inhibition is 91% (active).

And the growth inhibition [6, 17]?
Its growth inhibition is 96% (active).

And the growth inhibition ([6]; at 50.0 µM)?
Its growth inhibition is 91% (active).

What about the growth inhibition ([6]; at 100.0 µM) of the same molecule?
Its growth inhibition is 97% (active).

And the growth inhibition ([7]; at 1.2 µM)?
Its growth inhibition is 15%.

What about the growth inhibition ([7]; at 3.7 µM) of the same molecule?
Its growth inhibition is 6%.

What about the growth inhibition ([7]; at 11.0 µM) of the same molecule?
Its growth inhibition is 91% (active).

What about the growth inhibition ([7]; at 33.0 µM) of the same molecule?
Its growth inhibition is 77% (active).

And the growth inhibition ([7]; at 100.0 µM)?
Its growth inhibition is 98% (active).

And the growth inhibition ([8]; at 1.2 µM)?
The growth inhibition was 9%.

And the growth inhibition ([8]; at 3.7 µM)?
Its growth inhibition is 8%.

And the growth inhibition ([8]; at 11.0 µM)?
The growth inhibition was 88% (active).

And the growth inhibition ([8]; at 33.0 µM)?
Its growth inhibition is 70% (active).

And the growth inhibition ([8]; at 100.0 µM)?
Its growth inhibition is 97% (active).

And the growth inhibition ([9]; at 1.2 µM)?
The growth inhibition was 24%.

What about the growth inhibition ([9]; at 3.7 µM) of the same molecule?
The growth inhibition was 30%.

And the growth inhibition ([9]; at 11.0 µM)?
The growth inhibition was 82% (active).

And the growth inhibition ([9]; at 33.0 µM)?
The growth inhibition was 91% (active).

What about the growth inhibition ([9]; at 100.0 µM) of the same molecule?
Its growth inhibition is 97% (active).

What about the growth inhibition [10, 16] of the same molecule?
Its growth inhibition is 100% (active).

And the growth inhibition [10, 17]?
The growth inhibition was 93% (active).

And the growth inhibition ([10]; at 50.0 µM)?
The growth inhibition was 91.2% (active).

And the growth inhibition ([11]; at 1.2 µM)?
The growth inhibition was 6%.

What about the growth inhibition ([11]; at 3.7 µM) of the same molecule?
The growth inhibition was 21%.

What about the growth inhibition ([11]; at 11.0 µM) of the same molecule?
Its growth inhibition is 91% (active).

What about the growth inhibition ([11]; at 33.0 µM) of the same molecule?
The growth inhibition was 86% (active).

And the growth inhibition ([11]; at 100.0 µM)?
The growth inhibition was 98% (active).

What does the source list for `CCOC(=O)Nc1ccc2c(c1)Cc1ccccc1-2`?
growth inhibition ([12]; at 1.2 µM): -11%; growth inhibition ([12]; at 3.7 µM): -10%; growth inhibition ([12]; at 11.0 µM): -7%; growth inhibition ([12]; at 33.0 µM): -5%; growth inhibition ([12]; at 100.0 µM): -5%; growth inhibition ([13]; at 1.2 µM): -2%; growth inhibition ([13]; at 3.7 µM): 5%; growth inhibition ([13]; at 11.0 µM): 11%; growth inhibition ([13]; at 33.0 µM): 7%; growth inhibition ([13]; at 100.0 µM): 10%; growth inhibition ([14]; at 1.2 µM): -6%; growth inhibition ([14]; at 3.7 µM): -13%; growth inhibition ([14]; at 11.0 µM): 15%; growth inhibition ([14]; at 33.0 µM): 21%; growth inhibition ([14]; at 100.0 µM): 21%; growth inhibition ([15]; at 1.2 µM): -15%; growth inhibition ([15]; at 3.7 µM): -14%; growth inhibition [15, 16]: 4%; growth inhibition ([15]; at 11.0 µM): -23%; growth inhibition ([15]; at 33.0 µM): -22%; growth inhibition [15, 17]: 2%; growth inhibition ([15]; at 50.0 µM): -9.4%; growth inhibition ([15]; at 100.0 µM): -9%; growth inhibition ([1]; at 1.2 µM): -4%; growth inhibition ([1]; at 3.7 µM): -4%; growth inhibition [1, 16]: 1%; growth inhibition ([1]; at 11.0 µM): -6%; growth inhibition ([1]; at 33.0 µM): -5%; growth inhibition [1, 17]: 12%; growth inhibition ([1]; at 50.0 µM): -5.5%; growth inhibition ([1]; at 100.0 µM): -2%; growth inhibition ([2]; at 1.2 µM): 0%; growth inhibition ([2]; at 3.7 µM): -8%; growth inhibition ([2]; at 11.0 µM): 1%; growth inhibition ([2]; at 33.0 µM): 1%; growth inhibition ([2]; at 100.0 µM): 3%; growth inhibition [3, 16]: 4%; growth inhibition [3, 17]: 8%; growth inhibition ([3]; at 50.0 µM): 5.6%; growth inhibition ([4]; at 1.2 µM): -9%; growth inhibition ([4]; at 3.7 µM): -12%; growth inhibition ([4]; at 11.0 µM): -13%; growth inhibition ([4]; at 33.0 µM): -12%; growth inhibition ([4]; at 100.0 µM): -7%; growth inhibition [5, 16]: -8%; growth inhibition [5, 17]: -3%; growth inhibition ([5]; at 50.0 µM): -19%; growth inhibition ([6]; at 1.2 µM): 35%; growth inhibition ([6]; at 3.7 µM): 28%; growth inhibition [6, 16]: 49%; growth inhibition ([6]; at 11.0 µM): 21%; growth inhibition ([6]; at 33.0 µM): 21%; growth inhibition [6, 17]: 88% (active); growth inhibition ([6]; at 50.0 µM): 87.2% (active); growth inhibition ([6]; at 100.0 µM): 26%; growth inhibition ([7]; at 1.2 µM): 5%; growth inhibition ([7]; at 3.7 µM): 9%; growth inhibition ([7]; at 11.0 µM): 14%; growth inhibition ([7]; at 33.0 µM): 19%; growth inhibition ([7]; at 100.0 µM): 14%; growth inhibition ([8]; at 1.2 µM): -14%; growth inhibition ([8]; at 3.7 µM): -8%; growth inhibition ([8]; at 11.0 µM): -7%; growth inhibition ([8]; at 33.0 µM): -7%; growth inhibition ([8]; at 100.0 µM): -5%; growth inhibition ([9]; at 1.2 µM): -18%; growth inhibition ([9]; at 3.7 µM): -12%; growth inhibition ([9]; at 11.0 µM): -4%; growth inhibition ([9]; at 33.0 µM): 3%; growth inhibition ([9]; at 100.0 µM): 0%; growth inhibition [10, 16]: -11%; growth inhibition [10, 17]: -25%; growth inhibition ([10]; at 50.0 µM): 16.4%; growth inhibition ([11]; at 1.2 µM): -11%; growth inhibition ([11]; at 3.7 µM): -7%; growth inhibition ([11]; at 11.0 µM): -4%; growth inhibition ([11]; at 33.0 µM): -6%; growth inhibition ([11]; at 100.0 µM): -10%
